Results on 40 compounds are retold here after PubChem BioAssay (NCI).

Compounds without any hit were thinned out: in the full panel of roughly 83,000, 20% have a hit.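 Plates (96-well) were seeded with cells, treated with compound at one concentration, and incubated for 48 hours before percent growth was determined.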 Active and inactive are the calls of the source. The calls were made as follows: active = growth percent below 10; inactive = the rest.

For this assay, the system named is HL-60(TB) leukemia. Put plainly: NCI-60 one-dose screen, 48 h (100 = growth as untreated, 0 = no growth, -100 = all killed). The conditions noted are these: 10 µM unless noted.
On to `Cc1cc2nc3c4ccccc4n(CCO)c3nc2cc1C`, for which the growth is 101% (inactive).
On to `CN1CCN(Cc2ccc(C(=O)Nc3cccc(Nc4ccc5cc(O)ccc5n4)c3)cc2C(F)(F)F)CC1`, for which the growth is -70.2% (active).
Turning to `COc1cc(/C=C/C(=O)c2ccc(S(=O)(=O)NCCNc3nc(N(C)C)nc(N4CCOCC4)n3)cc2)cc(OC)c1OC`, the growth was -64.8% (active).
For the compound `CCCSc1nc(NCCc2c[nH]c3ccccc23)c(C#N)c(-c2ccc(OC)cc2)n1`, the growth is 40.7% (inactive).
For the compound `COc1ccc(-c2cc(-c3cc(C(=O)c4ccc(Br)cc4)n4ccc(C)cc34)nc(N)c2C#N)cc1`, the growth is 96.6% (inactive).
As for `Cc1ccc([C@H]2C(C(=O)c3ccc(Cl)cc3)C3(N[C@@H]2c2ccccc2)C(=O)Nc2ccccc23)cc1` (stereo not given in full), the figure is -22.2% (active).
For `O=C1NC2C=CC=CC2/C1=C1/SC(=S)N(C2CC(=O)N(c3ccc(Br)cc3)C2=O)C1=O` (stereo not given), the growth is 58.9% (inactive).
In the case of `O=C1/C(=C/C=C/c2ccco2)SC(=S)N1CC(=S)C1C=CS(=O)(=O)C1` (stereo not given), the growth is 59.4% (inactive).
For `Cn1cc(-c2cc3nc(-c4c[nH]c5ccccc45)cc(N)n3n2)c2cc(Cl)ccc21`, the growth was -24.8% (active).
As for `CCCCSc1nc(Nc2ccc(S(N)(=O)=O)cc2)c(C#N)c(-c2ccc(Cl)cc2)n1`, the figure is 62.9% (inactive); as for `C=C1CCC2C3(C)COC(c4c(F)cccc4F)OC3CCC2(C)C1C/C=C1/C(=O)OCC1O` (stereo not given), 6.75% (active).
In the case of `CC1(C)CC[C@]2(C(=O)O)CC[C@]3(C)C(=CCC4[C@@]5(C)C[C@@H](O)[C@@H]6OC(c7ccco7)OC[C@@]6(C)C5CC[C@]43C)C2C1` (stereo not given in full), the growth is 13.5% (inactive).
For `COc1ccc(C(=O)/C=C/c2ccc(OC)c(OCc3ccccc3)c2)cc1OC`, the growth was 2.91% (active).
In the case of `COc1cc(-c2nc3ccc(C)cc3[nH]2)ccc1OCc1nnc(-c2ccc(Br)cc2)o1`, the growth was -34.8% (active).
For `COc1cnc2c(c1)C(=O)c1c-2n(CCCNCCO)c(=O)c2cc(OC)c(OC)cc12`, the growth is 61.3% (inactive).
Take `CCOc1ccc(-c2c(C#N)c(-c3ccc(Cl)cc3)nc3n[nH]c(-c4ccc(Cl)cc4)c23)cc1OC`: the growth is 4.06% (active).
Take `S=C(Nc1ccc(OCc2nc3ccccc3[nH]2)cc1)NC1CCCCC1`: the growth is 103% (inactive).
Take `C/C(=N\NC(N)=S)c1ccc(Nc2nc(SC(C)C)nc(-c3ccccc3)c2C#N)cc1`: the growth was 89.9% (inactive).
With `O=C(N/N=C/c1ccc(-c2ccc(O)cc2)o1)c1[nH]c2ccc(Br)cc2c1-c1ccccc1`, the growth is -20.6% (active).
`Cc1ccc(C2CC(c3ccc(S(=O)(=O)NCCNc4nc(N(C)C)nc(N5CCOCC5)n4)cc3)=Nc3c(N)nc(N)nc3N2)cc1` (stereo not given): the growth is 35.8% (inactive).
`COc1cc(-c2nc3ccc(C)cc3[nH]2)ccc1OCc1nnc(-c2ccccc2Br)o1`: the growth is 69.5% (inactive).
As to `Cn1cc(-c2cc(N)n3nc(-c4cn(C)c5ccccc45)cc3n2)c2cc(Cl)ccc21`, the growth is -26% (active).
As to `O=C(Cn1c(/C=C/c2ccc([N+](=O)[O-])cc2)nc2ccccc2c1=O)Nc1ccccc1`, the growth was 102% (inactive).
For the compound `O=C1Nc2ccccc2/C1=C\c1ccc(OCC(=O)c2ccc(Br)cc2)cc1`, the growth was 40.4% (inactive).
Then `FC(F)(F)CN1CCN(CCn2c(C(F)(F)F)cc3c(Cl)ncnc32)CC1`, with -65.2% (active); and `CCN(C(=O)CN1C(=O)/C(=C/c2ccco2)SC1=S)C1CCS(=O)(=O)C1` (stereo not given), with 92.4% (inactive); and `O=C(CSc1nnc(-c2c[nH]c3ccccc23)n1-c1ccccc1)Nc1ccc(C(=O)/C=C/c2cccc([N+](=O)[O-])c2)cc1`, with 86.8% (inactive).
For the compound `NS(=O)(=O)c1ccc(Nc2nc(SCC(=O)c3ccc(F)cc3)nc3ccccc23)cc1`, the growth is 63.7% (inactive).
As to `COc1ccc(/C=N/NC(=O)Cn2nc(Cc3ccc(OC)cc3)c3onc(C)c3c2=O)cc1`, the growth was 27.6% (inactive).
In the case of `O=C1Nc2ccc(Cl)cc2/C1=C/c1cccc(OCc2ccccc2)c1`, the growth is 8.8% (active).
As for `COc1nc(N)ncc1-c1ccc2ncnc(N3CCc4cc(F)c(Cl)cc43)c2c1`, the figure is 47% (inactive); as for `COc1cc(/C=C/C(=O)c2ccc(F)cc2)ccc1Oc1nc(Nc2ccc(F)cc2)nc(N(C)C)n1`, 61.3% (inactive).
Turning to `COc1c(B(O)O)cc(F)cc1-c1nc2c(F)cc3[nH]ncc3c2c2c1CCCC2`, the growth was 1.83% (active).
Then `CC1=C(C(=O)OCc2ccccc2)C(c2cccc3ccccc23)n2c(nc3ccccc32)N1` (stereo not given), with 1.4% (active).
Regarding `Nc1nn2c(-c3cc4cc(Br)ccc4oc3=O)ccnc2c1N=Nc1ccccc1`, the growth is 92.7% (inactive).
As to `COc1cc(/C=C/C(=O)c2ccccc2)ccc1Oc1nc(Nc2ccc(F)cc2)nc(N(C)C)n1`, the growth is 20.5% (inactive).
Take `COc1cc(OC)c2c3nc4cc(C)c(C)cc4nc3n(CCN(C)C)c2c1`: the growth is 52.9% (inactive).
Regarding `COc1ccccc1NC(=O)c1ccc(NC(=O)CCl)s1`, the growth was -53.8% (active).
With `CCOC(=O)c1ccc(NC(=S)NC(=O)c2ccc(NC(=O)C(C)C)cc2OC)cc1`, the growth is 46.3% (inactive).
In the case of `COc1ccccc1[C@H]1C(C(=O)c2ccc(O)cc2)C2(N[C@@H]1c1ccccc1)C(=O)Nc1ccc(Br)cc12` (stereo not given in full), the growth was 10.5% (inactive).
